Here are results for 13 compounds from PubChem BioAssay (NCI).

Structures are written as SMILES. The panel holds about 83,000 compounds, 20% with a hit somewhere; the sample as a whole holds those more often.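 96-well plates, one dose, 48 hours. Percent growth reported; active if below 10.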 A number with no mark means an inactive call. The source made the active and inactive calls.

Some test systems named below: NCI-H23 lung; NCI-H226 lung; NCI-H322M lung; HOP-62 NSCLC; NCI-H460 lung; HOP-92 NSCLC; NCI-H522 lung; A549/ATCC NSCLC; 786-0 renal; COLO 205 colon.
Holding throughout (assay): NCI-60 one-dose screen, 48 h (100 = growth as untreated, 0 = no growth, -100 = all killed)
Holding throughout (conditions): 10 µM unless noted

Consider `Nc1n[nH]c2ccc([C@@H]3Nc4cc5c(cc4[C@H]4C6CCC(C6)[C@@H]34)C(=O)NC5)cc12` (stereo not given in full), for which the growth with NCI-H23 lung was 28.3%; with NCI-H226 lung, 4.99% (active); in the assay with NCI-H322M lung, 42.1%; in the assay with HOP-62 NSCLC, 39.4%; in the assay with NCI-H460 lung, 1.7% (active); with HOP-92 NSCLC, 75.3%. The growth was 16.9% in the assay with NCI-H522 lung, 26.4% in the assay with A549/ATCC NSCLC, 17.3% in the assay on 786-0 renal and -40.1% (active) in the assay with COLO 205 colon.
As for `CCCCCCN(CCCCCC)CCC(O)c1ccc2ccccc2c1` (stereo not given), the growth with NCI-H23 lung was 45.3%; in the assay on NCI-H226 lung it was 79.2%; in the assay on NCI-H322M lung, 80.9%; with HOP-62 NSCLC, 101%; in the assay with NCI-H460 lung, 51.5%; in the assay with HOP-92 NSCLC, 2.35% (active). Besides, the growth with NCI-H522 lung is 60.2%; in the assay with A549/ATCC NSCLC it was 74.5%; with 786-0 renal it was 54.1%; in the assay on COLO 205 colon, 39.5%.
`O=C(CN1CCCCC1)Nc1ccc2oc(=O)ccc2c1`: the growth was 97.5% with NCI-H23 lung; 95.8% in the assay with NCI-H226 lung; 105% with NCI-H322M lung; 99.7% with HOP-62 NSCLC; 104% with NCI-H460 lung; 91.3% in the assay on HOP-92 NSCLC. Besides, the growth in the assay on NCI-H522 lung was 84.6%; with A549/ATCC NSCLC, 100%; with 786-0 renal, 107%; in the assay on COLO 205 colon it was 119%.
`Cc1ccc2c(c1)C(=O)/C(=C/c1cccc(OCC(=O)c3ccc(Cl)cc3)c1)CS2`: the growth was 79% in the assay with NCI-H23 lung; 91.6% in the assay on NCI-H226 lung; 72.9% in the assay with NCI-H322M lung; 105% with HOP-62 NSCLC; 98.8% in the assay on NCI-H460 lung; 61.5% in the assay on HOP-92 NSCLC. The growth with NCI-H522 lung was 46.8%; in the assay with A549/ATCC NSCLC it was 103%; in the assay with 786-0 renal it was 103%; in the assay with COLO 205 colon, 111%.
With `COc1cc(/C=C/c2cc(/C=C/c3ccc(O)c(OC)c3)n(-c3c(C)cccc3C)c(=O)n2)ccc1O`, the growth was 2.99% (active) in the assay with NCI-H23 lung; 4.63% (active) in the assay on NCI-H226 lung; 15.9% in the assay with NCI-H322M lung; -2.09% (active) with HOP-62 NSCLC; 7.91% (active) with NCI-H460 lung; -3.15% (active) with HOP-92 NSCLC. The growth in the assay on NCI-H522 lung is -10.2% (active); in the assay on A549/ATCC NSCLC, 2.96% (active); in the assay with 786-0 renal it was 12.6%; in the assay with COLO 205 colon, -40.9% (active).
With `COc1cc(C(=O)/C=C/c2cccnc2Nc2ccc(Cl)cc2)cc(OC)c1OC`, the growth is -17.5% (active) with NCI-H23 lung; -82.7% (active) with NCI-H226 lung; 9.66% (active) in the assay on NCI-H322M lung; -68.6% (active) in the assay with HOP-62 NSCLC; 4.24% (active) with NCI-H460 lung; -54.5% (active) in the assay on HOP-92 NSCLC. Further, the growth in the assay with NCI-H522 lung was -58.4% (active); with A549/ATCC NSCLC it was -29.2% (active); with 786-0 renal, -83.4% (active); in the assay on COLO 205 colon, -81.4% (active).
In the case of `O=C(Cc1ccc(/C=C/C(=O)c2ncc[nH]2)cc1)Nc1ccccc1`, the growth in the assay with NCI-H23 lung was 39.8%; in the assay on NCI-H226 lung it was 87.7%; with NCI-H322M lung, 67.4%; in the assay on HOP-62 NSCLC, 49.9%; with NCI-H460 lung it was 11.7%; with HOP-92 NSCLC it was 83.6%. The growth in the assay on NCI-H522 lung is 31.2%; in the assay with A549/ATCC NSCLC, 57.2%; in the assay with 786-0 renal, 32.8%; in the assay on COLO 205 colon, 45.5%.
On to `O=C(COc1cccc(/C=C2\COc3ccc(Cl)cc3C2=O)c1)c1ccc(Cl)cc1`, for which the growth is 86.1% in the assay on NCI-H23 lung; 88.1% in the assay with NCI-H226 lung; 98.2% with NCI-H322M lung; 73.7% in the assay with HOP-62 NSCLC; 102% with NCI-H460 lung; 66.3% in the assay with HOP-92 NSCLC. For the same compound, the growth with NCI-H522 lung was 87.1%; in the assay on A549/ATCC NSCLC it was 100%; with 786-0 renal, 98%; in the assay on COLO 205 colon, 116%.
Take `Clc1ccc2c(NCCCCNc3nc(N4CCOCC4)nc4ccccc34)ccnc2c1`: the growth is 59.7% in the assay with NCI-H23 lung; -43.4% (active) in the assay with NCI-H226 lung; 26.4% in the assay on NCI-H322M lung; -9.83% (active) in the assay with HOP-62 NSCLC; 4.54% (active) in the assay on NCI-H460 lung; 71.8% in the assay with HOP-92 NSCLC. The growth with NCI-H522 lung was -25.6% (active); in the assay on A549/ATCC NSCLC it was 14.6%; with 786-0 renal, -54.1% (active); with COLO 205 colon it was -46.9% (active).
For `O=C1NC(=O)C(c2ccc(Cl)cc2Cl)N1` (stereo not given), the growth was 100% in the assay with NCI-H23 lung; 103% with NCI-H226 lung; 100% in the assay on NCI-H322M lung; 111% with HOP-62 NSCLC; 95.2% in the assay on NCI-H460 lung; 107% with HOP-92 NSCLC. The growth with NCI-H522 lung was 93.8%; in the assay with A549/ATCC NSCLC, 101%; in the assay on 786-0 renal it was 110%; with COLO 205 colon, 125%.
`COc1ccc2c(c1)O/C(=C\c1cccc(OCC(=O)Nc3nc4c(s3)CCCC4)c1)C2=O`: the growth with NCI-H23 lung is 37.8%; in the assay on NCI-H226 lung, 86.9%; with NCI-H322M lung, 95.4%; in the assay on HOP-62 NSCLC, 103%; in the assay on NCI-H460 lung, 115%; with HOP-92 NSCLC it was -23.4% (active). Moreover, the growth is -91.4% (active) in the assay on NCI-H522 lung, 94.6% in the assay with A549/ATCC NSCLC, 89.9% with 786-0 renal and 113% in the assay with COLO 205 colon.
Turning to `N#Cc1nnn(-c2ccc(S(N)(=O)=O)cc2)c1NC(=O)CCl`, the growth in the assay on NCI-H23 lung was 100%; in the assay with NCI-H226 lung, 95.5%; in the assay with NCI-H322M lung, 93.4%; in the assay on HOP-62 NSCLC, 92.2%; in the assay with NCI-H460 lung, 104%; with HOP-92 NSCLC it was 96.1%. The growth in the assay with NCI-H522 lung was 95%; in the assay on A549/ATCC NSCLC it was 92.9%; in the assay with 786-0 renal it was 98%; with COLO 205 colon, 110%.
As to `O=C1c2ccccc2C(=O)c2c(N=Nc3[nH]c(=S)[nH]c3O)cccc21`, the growth in the assay on NCI-H23 lung is 41.7%; in the assay on NCI-H226 lung, 28.3%; in the assay on NCI-H322M lung it was 40.1%; with HOP-62 NSCLC, 25%; with NCI-H460 lung, 7.32% (active); with HOP-92 NSCLC it was 19.8%. Also, the growth is -6.34% (active) in the assay with NCI-H522 lung, 24.3% in the assay on A549/ATCC NSCLC, 22.6% in the assay on 786-0 renal and 19% with COLO 205 colon.
